experiment: osmotic lysis modulators in infected erythrocytes, primary screen, PSAC antagonist project, cell-based, P. falciparum Indochina, OD700, 3 h (AID 1156); details: higher = more signal, called active from +8 up or from −8 down

z-score, inactive:
C#CCCCON=C1C[C@@H](O)[C@@H](O)[C@@H]2[C@@H]3C(=O)N(Cc4ccccc4)C(=O)[C@@H]3CC[C@@H]12 -0.292
CCCNC(=O)OC[C@H]1O[C@H](CCON=C(C)CCC(=O)OC[C@H]2O[C@H](c3ccccc3)C=C[C@@H]2Oc2ccc(OC)cc2)C=C[C@@H]1Oc1ccc(OC)cc1 0.753
CO[C@H]1COC(=O)[C@@H](C)COC(=O)[C@H](C)NC(=O)CC=C[C@H]1C 0.76
C[C@@H](c1ccccc1)N1C(=O)[C@H]2[C@H]3[C@H](O)[C@H](O)CC(=O)[C@H]3CC[C@H]2C1=O -0.105
CO[C@H]1COC(=O)CC=C[C@@H](C)[C@H](NS(=O)(=O)c2ccc(C)cc2)COC(=O)CCC[C@@H]1C -0.883
CO[C@@H]1COC(=O)[C@H](CCSC)NC(=O)CC=C[C@@H](C)COC(=O)[C@H](C)NC(=O)CC=C[C@H]1C 0.033
CCC(=O)[C@@]1(O)C(=O)N2C(=C3C(=O)OCC[C@@H]31)N(Cc1ccccc1)C(C)=C(C(=O)OC)[C@H]2c1ccccc1 -0.242
CCOC(=O)[C@H](CC(C)C)NC(=O)CCC1CC(OC(=O)NCCc2ccc(F)cc2)CC2(CCCC(COC(=O)NCCOc3ccccc3)O2)O1 (stereo not given in full) 0.881
CCCNC(=O)OC[C@H]1O[C@H](CCON=C(C)CCN2CCCc3nc(C)c(C)cc32)C=C[C@@H]1Oc1ccc(OC)cc1 0.99
O=C1CCCC=C1C(O)CCOC(c1ccccc1)(c1ccccc1)c1ccccc1 (stereo not given) -0.205

— PubChem BioAssay
